Measured values as given in PubChem BioAssay AID1159580 (chemical genetic matrix, 2015).
Where “and” joins values, the source holds several entries; their conditions need not be identical. Equal values may be shown once. About 2,000 (36%) of roughly 5,500 compounds were called active. Inconclusive results (about 18%) are left out. Cut-off read from the data, not from the text of the source: active = normalized growth mostly below about 0.91 (no sharp cut-off); inconclusive = no clear call, values can overlap the other calls; inactive = mostly above about 0.92. The list shows a part of the results. A structure can be active in one record and inactive in another.

Assay: chemical genetic growth profiling, strain panel (AID 1159580);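 note: tested at 20 µM; growth read once vehicle control cultures reached saturation at 30 °C; 1 = growth at the plate median or of vehicle wells; lower values mean less growth of the strain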
Conditions: growth OD
[1] = S. cerevisiae deletion strains, locus YAL013W, strain DEP1, stronger effect = lower value
[2] = S. cerevisiae deletion strains, locus YAL040C, strain CLN3, stronger effect = lower value
[3] = S. cerevisiae deletion strains, locus YDR363W, strain ESC2, stronger effect = lower value
[4] = S. cerevisiae deletion strains, locus YER002W, strain NOP16, stronger effect = lower value
[5] = S. cerevisiae deletion strains, locus YJR075W, strain HOC1, stronger effect = lower value
[6] = S. cerevisiae deletion strains, locus YMR307W, strain GAS1, stronger effect = lower value
[7] = S. cerevisiae deletion strains, locus YNL153C, strain GIM3, stronger effect = lower value
[8] = S. cerevisiae deletion strains, locus YNL175C, strain NOP13, stronger effect = lower value
[9] = S. cerevisiae deletion strains, locus YNL197C, strain WHI3, stronger effect = lower value
[10] = S. cerevisiae deletion strains, locus YNL224C, strain SQS1, stronger effect = lower value
[11] = S. cerevisiae deletion strains, locus YOR083W, strain WHI5 (second series), stronger effect = lower value
[12] = S. cerevisiae deletion strains, locus YPL055C, strain LGE1, stronger effect = lower value

Measured: normalized growth

CSc1ccc2c(c1)C(N1CCN(C)CC1)Cc1ccccc1S2 (centres undefined)
active: S. cerevisiae deletion strains, locus YBR021W, strain FUR4, stronger effect = lower value 0.364 | S. cerevisiae deletion strains, locus YCL061C, strain MRC1 (second series), stronger effect = lower value 0.532 | S. cerevisiae deletion strains, locus YDL035C, strain GPR1, stronger effect = lower value 0.755 | S. cerevisiae deletion strains, locus YDL074C, strain BRE1, stronger effect = lower value 0.584 | S. cerevisiae deletion strains, locus YDL101C, strain DUN1, stronger effect = lower value 0.537 | S. cerevisiae deletion strains, locus YDL134C, strain PPH21, stronger effect = lower value 0.631 | S. cerevisiae deletion strains, locus YDL192W, strain arf1, stronger effect = lower value 0.102 | S. cerevisiae deletion strains, locus YDR162C, strain NBP2, stronger effect = lower value 0.139 | S. cerevisiae deletion strains, locus YDR318W, strain mcm21, stronger effect = lower value 0.807 | S. cerevisiae deletion strains, locus YDR388W, stronger effect = lower value 0.659 | S. cerevisiae deletion strains, locus YDR502C, strain sam2, stronger effect = lower value 0.859 | S. cerevisiae deletion strains, locus YGL086W, strain mad1, stronger effect = lower value 0.741 | S. cerevisiae deletion strains, locus YGL248W, strain PDE1, stronger effect = lower value 0.712 | S. cerevisiae deletion strains, locus YGR078C, strain PAC10, stronger effect = lower value 0.833 | S. cerevisiae deletion strains, locus YGR135W, strain pre9, stronger effect = lower value 0.753 | S. cerevisiae deletion strains, locus YGR229C, strain SMI1, stronger effect = lower value 0.142 | S. cerevisiae deletion strains, locus YGR252W, strain gcn5, stronger effect = lower value 0.254 | S. cerevisiae deletion strains, locus YHR030C, strain SLT2, stronger effect = lower value 0.655 | S. cerevisiae deletion strains, locus YHR079C, strain IRE1 (second series), stronger effect = lower value 0.911 | S. cerevisiae deletion strains, locus YIL066C, strain RNR3, stronger effect = lower value 0.759 | S. cerevisiae deletion strains, locus YIL073C, strain SPO22, stronger effect = lower value 0.437 | S. cerevisiae deletion strains, locus YJL095W, strain BCK1, stronger effect = lower value 0.537 | S. cerevisiae deletion strains, locus YJL187C, strain SWE1 (second series), stronger effect = lower value 0.658 | [5] 0.834 | S. cerevisiae deletion strains, locus YKL190W, strain CNB1, stronger effect = lower value 0.657 | S. cerevisiae deletion strains, locus YKR001C, strain vps1, stronger effect = lower value 0.0823 | S. cerevisiae deletion strains, locus YLR039C, strain RIC1, stronger effect = lower value 1.54 [resistant] | S. cerevisiae deletion strains, locus YLR058C, strain SHM2, stronger effect = lower value 0.77 | S. cerevisiae deletion strains, locus YLR262C, strain YPT6, stronger effect = lower value 1.56 [resistant] | S. cerevisiae deletion strains, locus YLR342W, strain FKS1 (second series), stronger effect = lower value 0.2 | S. cerevisiae deletion strains, locus YLR418C, strain cdc73, stronger effect = lower value 0.575 | S. cerevisiae deletion strains, locus YML032C, strain rad52, stronger effect = lower value 0.894 | S. cerevisiae deletion strains, locus YMR223W, strain ubp8, stronger effect = lower value 0.779 | [7] 0.747 | S. cerevisiae deletion strains, locus YNL233W, strain BNI4, stronger effect = lower value 0.696 | S. cerevisiae deletion strains, locus YNL307C, strain MCK1, stronger effect = lower value 0.791 | S. cerevisiae deletion strains, locus YNL322C, strain KRE1, stronger effect = lower value 0.773 | S. cerevisiae deletion strains, locus YNR052C, strain pop2, stronger effect = lower value 0.705 | S. cerevisiae deletion strains, locus YOL006C, strain TOP1, stronger effect = lower value 0.413 | S. cerevisiae deletion strains, locus YOR061W, strain CKA2, stronger effect = lower value 0.122 | [11] 0.745 | S. cerevisiae deletion strains, locus YOR184W, strain ser1, stronger effect = lower value 0.82 | [12] 0.596 and 0.806 | S. cerevisiae deletion strains, locus YPR163C, strain tif3, stronger effect = lower value 0.0814 | S. cerevisiae deletion strains, strain wtn01, stronger effect = lower value 0.717 | S. cerevisiae strains, strain wild type, stronger effect = lower value 0.698
0.514 (active) and 0.999 (inactive): [6]
0.771 (active) and 1.09 (inactive): S. cerevisiae deletion strains, locus YNL128W, strain TEP1, stronger effect = lower value
inactive: [1] 0.916 | [2] 1 | S. cerevisiae deletion strains, locus YBR229C, strain ROT2, stronger effect = lower value 1.01 | S. cerevisiae deletion strains, locus YCL029C, strain bik1, stronger effect = lower value 0.987 | S. cerevisiae deletion strains, locus YDL185W, strain tfp1, stronger effect = lower value 1.01 | S. cerevisiae deletion strains, locus YDR101C, strain arx1, stronger effect = lower value 0.929 | S. cerevisiae deletion strains, locus YDR150W, strain NUM1, stronger effect = lower value 1 | [3] 0.889 | S. cerevisiae deletion strains, locus YEL061C, strain CIN8, stronger effect = lower value 0.975 | [4] 1.07 | S. cerevisiae deletion strains, locus YER110C, stronger effect = lower value 0.976 | S. cerevisiae deletion strains, locus YER155C, strain BEM2, stronger effect = lower value 1.02 | S. cerevisiae deletion strains, locus YER167W, strain BCK2, stronger effect = lower value 0.937 | S. cerevisiae deletion strains, locus YGL078C, strain dbp3, stronger effect = lower value 0.991 | S. cerevisiae deletion strains, locus YHR094C, strain hxt1, stronger effect = lower value 0.993 | S. cerevisiae deletion strains, locus YHR129C, strain ARP1, stronger effect = lower value 0.99 | S. cerevisiae deletion strains, locus YHR200W, strain rpn10, stronger effect = lower value 0.959 | S. cerevisiae deletion strains, locus YIL125W, strain kgd1, stronger effect = lower value 0.977 | S. cerevisiae deletion strains, locus YIR030C, strain dcg1, stronger effect = lower value 0.958 | S. cerevisiae deletion strains, locus YJL134W, strain LCB3, stronger effect = lower value 1.01 | S. cerevisiae deletion strains, locus YJL168C, strain set2, stronger effect = lower value 0.947 | S. cerevisiae deletion strains, locus YJR043C, strain POL32, stronger effect = lower value 0.92 | S. cerevisiae deletion strains, locus YKL009W, strain mrt4, stronger effect = lower value 0.962 | S. cerevisiae deletion strains, locus YKL068W, stronger effect = lower value 0.999 | S. cerevisiae deletion strains, locus YKL085W, strain MDH1 (second series), stronger effect = lower value 0.987 | S. cerevisiae deletion strains, locus YKL085W, strain MDH1, stronger effect = lower value 0.987 | S. cerevisiae deletion strains, locus YLR102C, strain apc9, stronger effect = lower value 0.987 | S. cerevisiae deletion strains, locus YLR268W, strain sec22, stronger effect = lower value 0.901 | S. cerevisiae deletion strains, locus YLR330W, strain CHS5, stronger effect = lower value 0.994 | S. cerevisiae deletion strains, locus YML124C, strain tub3, stronger effect = lower value 0.995 | S. cerevisiae deletion strains, locus YMR078C, strain ctf18, stronger effect = lower value 0.993 | S. cerevisiae deletion strains, locus YMR263W, strain SAP30, stronger effect = lower value 0.917 | S. cerevisiae deletion strains, locus YNL067W, strain RPL9B, stronger effect = lower value 0.914 | [8] 1.02 | [9] 1.06 | [10] 1.01 | S. cerevisiae deletion strains, locus YNL250W, strain rad50, stronger effect = lower value 1.01 | S. cerevisiae deletion strains, locus YNL271C, strain bni1, stronger effect = lower value 0.977 | S. cerevisiae deletion strains, locus YNL298W, strain CLA4, stronger effect = lower value 0.979 | S. cerevisiae deletion strains, locus YOL012C, strain htz1 0.27 | S. cerevisiae deletion strains, locus YOL147C, strain pex11, stronger effect = lower value 0.944 | S. cerevisiae deletion strains, locus YOR069W, strain VPS5, stronger effect = lower value 1 | S. cerevisiae deletion strains, locus YOR136W, strain idh2, stronger effect = lower value 0.938 | S. cerevisiae deletion strains, locus YOR144C, strain elg1, stronger effect = lower value 1.01 | S. cerevisiae deletion strains, locus YOR316C, strain cot1, stronger effect = lower value 0.986 | S. cerevisiae deletion strains, locus YPL241C, strain CIN2, stronger effect = lower value 0.996 | S. cerevisiae deletion strains, locus YPR119W, strain clb2, stronger effect = lower value 0.988 | S. cerevisiae deletion strains, locus YPR141C, strain kar3, stronger effect = lower value 0.998 | S. cerevisiae deletion strains, locus YPR167C, strain met16, stronger effect = lower value 0.986

CN1CCN(C2Cc3ccccc3Sc3ccc(Cl)cc32)CC1 (centres undefined)
inactive: [2] 1 | [3] 0.897 | [4] 1.04 | [6] 1.01 | [8] 0.915 | [9] 0.989 | [10] 1.01 | [12] 0.923
active: [1] 0.883 | [5] 0.881 | [7] 0.587 | [11] 0.668
